From PubChem BioAssay (NCI) come the findings set out here.

The panel holds about 83,000 compounds, 20% with a hit somewhere; the sample as a whole holds those more often.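 Cells were grown in 96-well plates and exposed to the test compound at a single concentration for 48 hours; results are reported as percent growth, with values below 10 considered active.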 Active and inactive are the calls of the source.

This assay relates to OVCAR-5 ovarian. In words: NCI-60 one-dose screen, 48 h (100 = growth as untreated, 0 = no growth, -100 = all killed). The following applies: 10 µM unless noted. Here is the method: Growth inhibition of the OVCAR-5 human tumor cell line is measured as a screen for anti-cancer activity. Cells are grown in 96 well plates and exposed to the test compound for 48 hours. Compounds are tested at a single concentration, which is 10^-5 M for most compounds. The reported endpoint is percent growth (GI% or GIPRCNT), where numbers from 0 - 100% represent growth inhibition, and numbers from -100% - 0 represent cell death. For example, a value of 40 represents 60% growth inhibition. A value of 0 means no net growth occurred over the course of the experiment. A value of -40 indicates 40% of cells at the beginning of the experiment died by the end of the experiment. A value of -100 means all cells are dead at the end of the experiment.
NCI-60 Human Tumor Cell Lines Screen was performed using the standard one-dose NCI protocol, which is described in more detail at https://dtp.cancer.gov/discovery_development/nci-60/default.htm.
Compounds with GIPRCNT values below 10 were considered active. Activity score was based on GIPRCNT using the following formula: […]
Score is 0 for GIPRCNT values of 100 or above, 50 for GIPRCNT values of 0, and 100 for GIPRCNT values of -100.
As for `O=c1oc2ccccc2cc1-c1csc(N/N=C/c2cc3ccccc3nc2Cl)n1`, the growth is 98.6% (inactive). In the case of `Cn1c(=O)c2c(-c3ccccc3F)n(-c3ccc4c(c3)OCO4)cc2n(C)c1=O` it was 98.6% (inactive); in that of `O=C(CCc1nnc2sc(/C=C\c3ccccc3)nn12)c1nc2ccccc2[nH]1`, 116% (inactive); in that of `Nc1nc(N)c(N=Nc2c(Br)cc(S(N)(=O)=O)cc2Br)c(N)n1`, 109% (inactive). In the case of `Cc1cc(C)c(S(=O)O)c(C)c1` it was 114% (inactive); in that of `Oc1cccc(Nc2nc(-c3ccccn3)cs2)c1`, 110% (inactive); in that of `COc1cc2nc(SCc3cc(OC)c(OC)c(OC)c3)n(-c3ccccc3OC)c(=O)c2cc1OC`, 89% (inactive). For `COc1ccc(/C=N/OCC(O)CN2CCC(O)CC2)cc1OC1CCCC1` (stereo not given), the growth is 101% (inactive). In the case of `COc1ccc(-c2nc3sccn3c2/C=C/C(=O)c2cc(OC)c(OC)c(OC)c2)cc1OC` it was 79.1% (inactive); in that of `Cc1nc2cc(Nc3nc(Nc4ccc(F)cc4)nc(N4CCN(C)CC4)n3)ccc2n1Cc1ccccc1`, 42.9% (inactive). As to `COc1cc(-c2ccc3cc(OC)c(OC)c(OC)c3c2)cc(OC)c1OC`, the growth was 82% (inactive). The result for `Cc1nn(-c2ccccc2)c2nc3nc4c(c(N)c3c(-c3ccc(Cl)cc3)c12)CCCC4` reads 96.3% (inactive). The result for `Nc1nc2c(s1)CCc1c-2c(Br)n(Cc2ccccc2)c1Br` reads 105% (inactive); that for `COc1ccc(/C=C(\C#N)c2ccc(OC)cc2)cc1`, 85.1% (inactive); that for `O=C(c1cnn2c1NC(c1ccc(F)cc1)C2)N1CCCCC1` (stereo not given), 102% (inactive). In the case of `Cc1ccc(-c2c3c(N)c4c(nc3nc3c2c(C)nn3-c2ccccc2)CCCC4)cc1` it was 101% (inactive); in that of `COc1cc(-c2nc3ccccc3o2)cc(CN2CCN(c3ccccc3)CC2)c1O`, 117% (inactive). `Cc1ccc(S(=O)(=O)N2C/C(=C\c3cc(F)cc(F)c3)C(=O)/C(=C/c3cc(F)cc(F)c3)C2)cc1`: the growth was -30.6% (active). In the case of `CC(=O)N(CC(O)CO)c1c(I)c(C(=O)NCCO)c(I)c(C(=O)NCC(O)CO)c1I` (stereo not given) it was 99.8% (inactive); in that of `COc1ccc(-c2csc3c2-n2cccc2C3=O)cc1O`, 84.5% (inactive); in that of `Cc1cccc2c(=O)c3c(sc12)c(NCCCN)nc1ccccc13`, 51.7% (inactive).

`N#Cc1c(-c2cccc(F)c2)cc(-c2ccc(Br)s2)[nH]c1=O`: the growth was 102% (inactive). The result for `NS(=O)(=O)c1ccc(C(=O)N/N=C(\CS(=O)(=O)c2ccccc2)c2cc3cc(Br)ccc3o2)cc1` reads 99.8% (inactive); that for `CCCCOC(=O)C1OC(Oc2ccc3c(C)cc(=O)oc3c2)[C@@H](OC(C)=O)C(OC(C)=O)C1OC(C)=O` (stereo not given in full), 97.8% (inactive); that for `COc1ccc(NS(=O)(=O)c2ccc(-c3cnc(C4CC4)o3)cc2)cc1`, 78.6% (inactive). The result for `COc1cccc(-c2ccc3c(c2)C2CCN(Cc4ccccc4)C3C2)c1` (stereo not given) reads 84.4% (inactive); that for `COc1ccc(-c2nc(Nc3ccc(F)cc3)nc(Nc3ccc4c(c3)nc(C)n4Cc3ccccc3)n2)cc1`, 88.1% (inactive); that for `COc1ccc(C(=O)C2=CC(=O)C(=O)C2)cc1OC`, 98.2% (inactive). Consider `Cc1nc2cc(Nc3nc(Nc4ccc(F)cc4)nc(N4CCCC4)n3)ccc2n1Cc1ccccc1`, for which the growth is -54.8% (active). The result for `COc1cc(-c2nc(SC(C)C)nc(Nc3cccc(C)c3)c2C#N)cc(OC)c1OC` reads 107% (inactive). In the case of `COc1ccc(S(=O)(=O)ON=C2C=C(C)C(=O)C(C)=C2)cc1` it was 103% (inactive).

In the case of `c1ccc(-c2n(Cc3ccc4ccccc4c3)c3ccccc3[n+]2Cc2ccc3ccccc3c2)cc1`, the growth is 2.69% (active). Regarding `Cc1c(C(=O)Nc2nc(-c3ccccc3)cs2)nnn1-c1cccc2ccccc12`, the growth was 86.8% [50 µM] (inactive). In the case of `CCC(C)Oc1cc(/C=N/NC(=O)c2cnn3c2NC(c2ccccc2)C3)ccc1OC` (stereo not given) it was 61.3% (inactive); in that of `CC(=O)c1cc(C)c(OC(=O)c2ccccc2)c(C)c1`, 106% (inactive). For `Cc1nc(NN)c([N+](=O)[O-])c(NN)n1`, the growth is 92.8% (inactive). The result for `C=CC[P+](c1ccccc1)(c1ccccc1)c1ccccc1` reads 77% (inactive).

With `COc1ccc(OC)c2ncccc12`, the growth was 107% (inactive). In the case of `COc1cc(CNCCN2C(=O)c3ccc4c5c(ccc(c35)C2=O)C(=O)N(CCNCc2cc(OC)c(OC)c(OC)c2)C4=O)cc(OC)c1OC` it was -78.7% (active).

With `Cc1ccccc1-n1nnc(C(=O)Nc2nc(-c3ccccc3)c(-c3ccccc3)s2)c1C`, the growth was 96.5% [50 µM] (inactive).
